# Lassa entry inh = inhibitors of Lassa virus binding or cell entry; Potency, µM (top dose mostly 37.9 µM), inactives show top-dose activity change, negative = inhibition, actives largely listed as inhibitors; Lassa virus pseudotype entry inhibition, cell reporter; 1.2% of 300,000 active; calls by dose curve; tested in HEK293 cells; note: potency is the fitted concentration of half-maximal effect; % is set by controls: 0 for no effect and ±100 for the full control effect; nearly all actives have a fitted effect of over 50% in size
# FMDV inh = blocks foot and mouth disease virus | FMDV antiviral cell-based qHTS | Potency, µM (series often up to 57.9 µM), inactives show at the top dose activity change, negative = inhibition, usual class: inhibitors | 1.2% of 410,000 active | AID 1159524; calls by dose curve; tested in HEK293T cells; note: read-out not given here; potency is the fitted concentration of half-maximal effect; % is set by controls: 0 for no effect and ±100 for the full control effect; nearly all actives have a fitted effect of over 45% in size
# HCMV inh = human cytomegalovirus inhibition. 4.5% of 410,000 active. HFF cells, HCMV-luciferase reporter, 72 h; stronger effect = lower value. activity change, negative = inhibition, % at 57.5 µM; in the data active = activity change below about -60%; inconclusive = no clear call, values can overlap the other calls; inactive = above about -39%; note: % is set by controls: 0 for no effect and ±100 for the full control effect
#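 After 16 h attachment at 37C, HFF cells received test compound and HCMV-luciferase (1 PFU/cell); reporter luminescence read 72 h later, data normalized against buffer-only and known inhibitor Salinomycin.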
# Marburg entry inh = Marburg virus entry inhibition | Marburg virus pseudotyped entry inhibition, cell reporter | Potency, µM (series often up to 37.8 µM), for the others: at the highest dose activity change, negative = inhibition, hits mostly inhibitors | 1.8% of 300,000 active | AID 540276; calls by dose curve; tested in HEK293 cells; note: potency is the fitted concentration of half-maximal effect; % is set by controls: 0 for no effect and ±100 for the full control effect
# SARS PLP yeast = SARS-CoV PLP inhibition in yeast. S. cerevisiae expressing SARS-CoV PLpro, growth rescue. Potency, µM (highest dose often 32.9 µM), inactives show at the highest dose activity, positive = growth rescue, most hits filed as activators. 0.19% of 330,000 active. AID 485353; calls by dose curve; note: potency is the fitted concentration of half-maximal effect; 0% is about no effect; nearly all actives have a fitted effect of over 55% in size
# HCV inh = blocks hepatitis C virus; AID 651820; Potency, µM (highest dose often 41.8 µM), without a hit: at the highest dose activity change, negative = inhibition, usual class: inhibitors; Huh7.5.1 HCVcc-Cre infection, luciferase reporter, 44 h; 3.4% of 340,000 active; active = well fitted inhibition curve with a large enough effect; inconclusive = small, poorly fitted or top-dose-only effect, or another doubt; inactive = no such curve, though single readings can be large or run the other way; note: potency is the fitted concentration of half-maximal effect; % is set by controls: 0 for no effect and ±100 for the full control effect
#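 Cells (1,000/well) were plated 4 h before compound, then infected with HCVcc-Cre virus (~0.5 moi). After 44 h further culture, infection was read as luciferase luminescence following a 15 min substrate incubation at room temperature.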
# Active calls of the source: *; ? = inconclusive; nt = no result shown; [ ] = remark or other dose. Shown are actives, neighbours in structure and some others; about 8% of the full set was active somewhere.
SMILES,Lassa entry inh,FMDV inh,HCMV inh,Marburg entry inh,SARS PLP yeast,HCV inh
CCOc1cc(C(=O)NCC(c2ccc(N(C)C)cc2)N2CCOCC2)cc(OCC)c1OCC (stereo unspecified),-2.4%[46.1 µM],-21.8%,-61.7*,nt,nt,nt
Cc1cc2n(n1)CCCN2C(=O)Nc1ccccc1C(F)(F)F,29.1%[46.1 µM],-6.9%,10.0,nt,nt,nt
Cc1ccnc(NC(=O)c2ccccc2NC(=O)c2ccccc2)c1,-0.2%,14.6%,-4.5,-12.0%,-4.2%,?
COC(=O)c1cc(-c2ccc(NC(C)=O)cc2)nc2ccccc12,?,-9.0%,-68.1*,?,-1.0%,?
O=C(O)/C=C/C(=O)c1ccc2c(c1)CCc1ccccc1-2,nt,?,-60.7*,nt,-0.5%,12.6µM*
Cc1ccc(Cn2c(C)c3cnn(CC(=O)N4CCN(c5cc(C)ccc5C)CC4)c(=O)c3c2C)cc1,-26.4%[46.1 µM],?,?,?,nt,nt
COCCNC(=O)c1ccc(CN2CCc3ccccc3C2)cc1,2.2%,-5.0%,-14.3,-0.1%,9.5%,-1.3%
CCCNC(=O)N1CC2(CN(C(C)=O)C2)c2c(n(C)c3cc(OC)ccc23)[C@H]1CO,nt,nt,3.1,nt,nt,nt
CC(C)(C)c1cc(NC(=O)CCl)n(-c2ccccc2)n1,?,?,?,?,-2.8%,?
O=C(N/N=C/c1cccs1)c1ccccn1,-3.3%,21.3%,113.6,15.4%,-11.1%,2.4%
CC(C)(C)c1ccc(C(=O)NCc2cccnc2)cc1,?,20.0%,67.2,25.6%,-6.6%,-8.0%
CC[n+]1c(C)cc2c(sc3ccccc32)c1C,nt,-9.8%,-100.7*,nt,0.5%,?
Cc1noc(NS(=O)(=O)c2ccc(NC(=O)c3cccc(S(=O)(=O)Nc4ccccc4F)c3)cc2)c1C,?,-8.8%,-3.9,23.6%,0.3%,1.8%
CC(NC(=O)c1ccco1)c1nnc2n1CCN(Cc1cccc(Cl)c1)CC2 (stereo unspecified),nt,-1.3%,nt,nt,nt,nt
COc1ccc(-n2nnnc2C(CCSC)N2CCC(n3c(=O)[nH]c4ccccc43)CC2)cc1 (stereo unspecified),nt,-18.3%,-35.3,nt,nt,nt
COc1ccc(-c2cc(C(=O)OCC(=O)N3CCCC3)c3ccccc3n2)cc1,?,-3.1%,19.0,-22.3%,-23.8%,?
CC1(C(=O)OCc2cc(=O)n3cc(Br)ccc3n2)CC1(Cl)Cl (stereo unspecified),3.8%,34.4%,22.2,?,-10.4%,-5.1%
COc1ccc(C2=[N+](C)CCn3cccc32)c(OC)c1,?,?,-96.3*,?,-4.4%,-6.1%
O=C(CS(=O)c1ccc(C(F)(F)F)cc1[N+](=O)[O-])Oc1ccccc1 (stereo unspecified),?,28.2µM*,?,?,-49.9%,?
COc1cccc(NC(=O)CN2C(=O)C3(SCC(=O)N3c3cc(C)cc(C)c3)c3ccccc32)c1 (stereo unspecified),0.3%[46.1 µM],-19.7%,5.6,nt,nt,nt
COc1cc(S(=O)(=O)N2CCCCC2)ccc1NC(C)=O,-9.3%,14.7%,-21.3,18.3%,-11.1%,2.3%
COc1ccc2nc(-c3ccccc3)cc(C(=O)OCC(=O)N3CCCCC3)c2c1,nt,-20.6%,-61.9*,nt,-3.3%,?
O=C(NC(=S)NCCSc1ccccc1)c1cccnc1,7.0%,10.6%,-15.0,?,10µM*,-11.0%
O=C1C2C3CC4C5C3C1C5C1(SCCS1)C42 (stereo unspecified),nt,4.9%,-87.0*,nt,nt,nt
COc1ccc(-c2csc(NC(=O)CN3C(=O)C4CC=CCC4C3=O)n2)cc1OC (stereo unspecified),nt,?,-110.8*,nt,nt,?
SMILES,Lassa entry inh,FMDV inh,HCMV inh,Marburg entry inh,SARS PLP yeast,HCV inh
COc1ccc(Cl)cc1NC(=O)c1cccc(S(=O)(=O)Nc2c(C)n(C)n(-c3ccccc3)c2=O)c1,nt,-9.7%,0.0,nt,nt,?
COc1ccc(CN(C)C(=O)c2cc(-c3ccccc3)nc3ccc(C)cc23)c(OC)c1OC,?,-9.6%,nt,?,-10.8%,10µM*
CN1CCC(Oc2ccc(Sc3ccccc3)cc2)CC1,?,18.3%,?,?,-3.1%,?
COc1ccc(NC(=O)c2ccc(CN3CCc4ccccc4C3)cc2)cc1OC,nt,-28.7%,-64.1*,nt,3.4%,12.6µM*
CC(=O)N1CCSc2ccc(S(=O)(=O)Nc3cccc(C)c3)cc21,nt,-22.3%,?,nt,3.1%,14.1µM*
CC1=NN(c2nc(-c3ccc(C)cc3)cs2)C(=O)C1N=Nc1ccc(C(N)=O)cc1 (stereo unspecified),4.61µM*,-28.0%,?,6.51µM*,-8.0%,2.82µM*
COc1cc(C=C2NC(=O)NC2=O)ccc1O,nt,-1.2%,-31.2,nt,nt,nt
CC1=C(c2ccc(C(C)C)cc2)S(=O)(=O)N=C1N1CCN(c2ccccc2F)CC1,-1.5%[46.1 µM],5.7%,-61.7*,-22.8%[46.1 µM],nt,nt
Cc1cc(C)nc(N/N=C/c2sccc2C)n1,0.9%,62.1%,-80.2*,?,-2.3%,-25.4%
COc1ccc(-n2nnnc2C(CCc2ccccc2)N2CCC(n3c(=O)[nH]c4ccccc43)CC2)cc1 (stereo unspecified),nt,28.2µM*,-94.8*,nt,nt,nt
CN(C)c1ccc(/C=C2\SC(N3CCCCC3)=NC2=O)cc1,nt,4.0%,13.8,nt,-1.7%,-5.2%
CC(=O)N[C@@H](C)C(=O)OC(C)C(=O)Nc1cccc([N+](=O)[O-])c1 (stereo partly specified),22.3%,-4.5%,35.0,?,0.4%,21.4%
CC(C)Oc1cccc(C(=O)C2CCCN(Cc3ccc4nonc4c3)C2)c1 (stereo unspecified),?,-17.0%,-20.5,?,-0.6%,?
COc1ccc(-c2oc(=O)c3cc(OC)c(OC)cc3c2C#CCCCO)cc1,nt,-25.8%,26.3,nt,-1.9%,?
CC(=O)c1cccc(NC(=O)N2CCc3ccccc3C2)c1,-1.4%,44.2%,77.1,?,0.7%,3.9%
O=c1[nH]c2ccccc2n1C1CCN(C(CCc2ccccc2)c2nnnn2-c2ccc3c(c2)OCCO3)CC1 (stereo unspecified),nt,25.1µM*,-104.1*,nt,nt,nt
